Assay results as given in PubChem BioAssay AID1159580 (chemical genetic matrix, 2015).
Where “and” joins values, the source holds several entries; their conditions need not be identical. Identical values can stand only once. Hit rate of the full screen: of about 5,500 compounds, about 2,000 (36%) were called active. About 18% were inconclusive and are not listed. Rule as the data show it: active = normalized growth mostly below about 0.91 (no sharp cut-off); inconclusive = no clear call, values can overlap the other calls; inactive = mostly above about 0.92. Some of the results follow.

Assay: chemical genetic growth profiling, strain panel (AID 1159580);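 also: tested at 20 µM; growth read once vehicle control cultures reached saturation at 30 °C; 1 = growth at the plate median or of vehicle wells; lower values mean less growth of the strain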
Conditions: S. cerevisiae deletion strains, growth OD

Measured: normalized growth

CC(=O)O[C@H]1C[C@H](O[C@H]2[C@@H](O)C[C@H](O[C@H]3[C@@H](O)C[C@H](O[C@H]4CC[C@@]5(C)C(CCC6C5C[C@@H](O)[C@]5(C)[C@@H](C7=CC(=O)OC7)CC[C@]65O)C4)O[C@@H]3C)O[C@@H]2C)O[C@H](C)[C@H]1O[C@@H]1O[C@H](CO)[C@@H](O)[C@H](O)[C@H]1O (stereo not given in full)
inactive: locus YAL021C, strain ccr4, active compounds read low 1 | locus YAL026C, strain drs2, active compounds read low 0.996 | locus YAL030W, strain snc1, active compounds read low 1 | locus YBL061C, strain skt5, active compounds read low 0.991 | locus YBR009C, strain hhf1, active compounds read low 0.995 | locus YBR021W, strain FUR4, active compounds read low 1.02 | locus YBR023C, strain chs3, active compounds read low 0.999 | locus YBR171W, strain sec66, active compounds read low 0.995 | locus YBR229C, strain ROT2, active compounds read low 1.01 | locus YBR231C, strain swc5, active compounds read low 0.987 | locus YBR279W, strain paf1, active compounds read low 0.996 | locus YCL011C, strain gbp2, active compounds read low 1 | locus YCL016C, strain dcc1, active compounds read low 0.996 | locus YCL029C, strain bik1, active compounds read low 0.985 | locus YCL061C, strain MRC1, active compounds read low 0.999 | locus YCL069W, strain vba3, active compounds read low 0.993 | locus YCR088W, strain abp1, active compounds read low 0.989 | locus YDL005C, strain med2, active compounds read low 0.996 | locus YDL035C, strain GPR1, active compounds read low 1.03 | locus YDL040C, strain nat1, active compounds read low 0.994 | locus YDL074C, strain BRE1, active compounds read low 1.02 | locus YDL101C, strain DUN1, active compounds read low 1.02 | locus YDL134C, strain PPH21, active compounds read low 1.02 | locus YDL185W, strain tfp1, active compounds read low 1 | locus YDL192W, strain arf1, active compounds read low 1.01 | locus YDR001C, strain nth1, active compounds read low 0.994 | locus YDR069C, strain doa4, active compounds read low 0.988 | locus YDR101C, strain arx1, active compounds read low 0.983 | locus YDR137W, strain rgp1, active compounds read low 0.997 | locus YDR150W, strain NUM1, active compounds read low 1.01 | locus YDR159W, strain sac3, active compounds read low 0.981 | locus YDR162C, strain NBP2, active compounds read low 1.02 | locus YDR195W, strain ref2 0.961 | locus YDR297W, strain sur2, active compounds read low 0.994 | locus YDR318W, strain mcm21, active compounds read low 0.989 | locus YDR334W, strain swr1, active compounds read low 0.999 | locus YDR335W, strain msn5, active compounds read low 1 | locus YDR388W, active compounds read low 0.989 | locus YDR392W, strain spt3, active compounds read low 0.979 | locus YDR502C, strain sam2, active compounds read low 1.01 | locus YEL003W, strain gim4, active compounds read low 0.995 | locus YEL037C, strain rad23, active compounds read low 0.999 | locus YEL061C, strain CIN8 (second series), active compounds read low 0.99 | locus YEL061C, strain CIN8, active compounds read low 1.01 | locus YER015W, strain faa2, active compounds read low 0.994 | locus YER016W, strain bim1, active compounds read low 0.993 | locus YER110C, active compounds read low 0.984 | locus YER111C, strain swi4, active compounds read low 0.997 | locus YER155C, strain BEM2 (second series), active compounds read low 1.01 | locus YER155C, strain BEM2, active compounds read low 1 | locus YER167W, strain BCK2, active compounds read low 1.01 | locus YFR010W, strain ubp6, active compounds read low 0.994 | locus YGL078C, strain dbp3, active compounds read low 1.01 | locus YGL086W, strain mad1, active compounds read low 0.998 | locus YGL167C, strain pmr1, active compounds read low 1 | locus YGL173C, strain kem1, active compounds read low 1 | locus YGL227W, strain vid30, active compounds read low 0.987 | locus YGL240W, strain doc1, active compounds read low 0.995 | locus YGL248W, strain PDE1, active compounds read low 1.01 | locus YGL253W, strain hxk2, active compounds read low 0.997 | locus YGR078C, strain PAC10, active compounds read low 1 | locus YGR135W, strain pre9, active compounds read low 1.01 | locus YGR229C, strain SMI1, active compounds read low 1.02 | locus YGR252W, strain gcn5, active compounds read low 1.17 | locus YHR013C, strain ard1, active compounds read low 0.969 | locus YHR027C, strain rpn1, active compounds read low 0.999 | locus YHR030C, strain SLT2, active compounds read low 1 and 0.975 | locus YHR079C, strain IRE1, active compounds read low 0.966 | locus YHR094C, strain hxt1, active compounds read low 0.973 | locus YHR129C, strain ARP1, active compounds read low 1.01 | locus YHR142W, strain chs7, active compounds read low 0.996 | locus YHR200W, strain rpn10, active compounds read low 1 | locus YIL066C, strain RNR3, active compounds read low 1.01 | locus YIL073C, strain SPO22, active compounds read low 1.08 | locus YIL125W, strain kgd1, active compounds read low 1 | locus YIR030C, strain dcg1, active compounds read low 0.988 | locus YJL092W, strain hpr5, active compounds read low 1 | locus YJL095W, strain BCK1 (second series), active compounds read low 0.998 | locus YJL095W, strain BCK1, active compounds read low 1 and 0.977 | locus YJL115W, strain asf1, active compounds read low 0.996 | locus YJL129C, strain trk1, active compounds read low 0.998 | locus YJL134W, strain LCB3, active compounds read low 1.01 | locus YJL154C, strain vps35, active compounds read low 0.993 | locus YJL164C, strain tpk1, active compounds read low 1.01 | locus YJL166W, strain qcr8, active compounds read low 1 | locus YJL168C, strain set2, active compounds read low 0.982 | locus YJL187C, strain SWE1 (second series), active compounds read low 1.01 | locus YJL187C, strain SWE1, active compounds read low 0.995 | locus YJR043C, strain POL32, active compounds read low 0.999 | locus YJR066W, strain TOR1, active compounds read low 0.933
